a7 integrin act: activates integrin-mediated alleviation for muscular dystrophy | alpha7betagal myoblasts, beta-gal FDG fluorescence, 48 h | Potency, µM (highest dose often 38.3 µM), for the others: at the top dose activation, actives largely listed as activators | actives 0.064% (n = 350,000) | AID 624291;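 further: 100% = response of the positive control SU9516; nearly all actives have a fitted effect of over 60% in size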
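alpha7betagal+/- myoblasts (passage 13, 250/well) treated 48 h at 37C with compounds at 1:260 dilution of DMSO stock. Lysed, then beta-galactosidase activity read as FDG fluorescence (ex 480/em 540) after 30 min, with pre-read for autofluorescence.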
RORg inh: inhibitors of mouse ROR gamma transcriptional activity. Drosophila S2 Gal4-RORgamma UAS-luciferase reporter, 20 h. Potency, µM (top dose mostly 53.6 µM), inactives show at the highest dose activity change, negative = inhibition, hits mostly inhibitors. actives 5.4% (n = 310,000); further: on the % scale 0 is the no-effect control and ±100 the full control effect; nearly all actives have a fitted effect of over 60% in size
Target sequence (P51450 whole entry, looked up, the tested form may be a part): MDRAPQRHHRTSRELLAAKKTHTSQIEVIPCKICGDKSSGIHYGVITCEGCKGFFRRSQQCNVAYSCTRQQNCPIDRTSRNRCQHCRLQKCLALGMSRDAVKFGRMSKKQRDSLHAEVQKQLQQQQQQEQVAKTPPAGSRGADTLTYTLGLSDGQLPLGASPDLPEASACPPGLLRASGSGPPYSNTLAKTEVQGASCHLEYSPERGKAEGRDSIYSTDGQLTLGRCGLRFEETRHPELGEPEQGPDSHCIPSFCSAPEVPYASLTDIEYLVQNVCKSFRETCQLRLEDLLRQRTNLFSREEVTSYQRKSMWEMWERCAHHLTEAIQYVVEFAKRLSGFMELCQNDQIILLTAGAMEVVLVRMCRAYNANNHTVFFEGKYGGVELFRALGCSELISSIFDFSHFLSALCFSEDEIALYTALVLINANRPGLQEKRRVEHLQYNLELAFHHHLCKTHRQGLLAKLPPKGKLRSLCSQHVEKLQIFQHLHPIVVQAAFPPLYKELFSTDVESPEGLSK
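Drosophila Schneider cells stably carrying a metallothionein-driven Gal4 DBD–ROR gamma fusion and a UAS-Photinus luciferase reporter were exposed to compound for 1 hr, then induced with copper sulfate (700 uM final) for 20 hr at ambient temperature before luminescence reading.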
uPA surface inh: inhibitors of cell surface uPA generation; cell surface uPA generation assay, qHTS; Potency, µM (highest dose often 38.3 µM), for the others: at the highest dose activity change, negative = inhibition, actives largely listed as inhibitors; actives 0.31% (n = 330,000); AID 540303; active means well fitted inhibition curve with a large enough effect; inconclusive means small, poorly fitted or top-dose-only effect; inactive means no such curve, though single readings can be large or run the other way; tested in mouse RAW 264.7 cells; further: on the % scale 0 is the no-effect control and ±100 the full control effect; nearly all actives have a fitted effect of over 55% in size
VP16 counter: Gal4-VP16 reporter inhibition counter-screen; AID 2546; actives 3.5% (n = 310,000); Drosophila S2 Gal4-VP16 UAS-luciferase, luminescence, 20 h; Potency, µM (doses to about 53.6 µM), without a hit: top-dose activity, negative = inhibition, most hits filed as inhibitors;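 further: Gal4-VP16 expression switched on by copper sulfate through the metallothionein promoter; on the % scale 0 is the no-effect control and ±100 the full control effect; nearly all actives have a fitted effect of over 50% in size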
Mito fusion act: inhibitors of mitochondrial division or activators of mitochondrial fusion; actives 0.23% (n = 320,000); S. cerevisiae fusion-defective mutant growth rescue, CellTiterGlo 48 h; Potency, µM (top dose mostly 46.1 µM), for inactives: top-dose growth rescue (activation), most hits filed as activators; further: % of control where 0% means no effect; nearly all actives have a fitted effect of over 45% in size
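Temperature-sensitive fusion-defective S. cerevisiae (e.g. fzo1-1, mgm1-5) were grown with compound in YPEG medium (3% ethanol, 3% glycerol) for 48 hours at 37C. Growth rescue was measured as viability by CellTiterGlo luminescence after 10 minutes at ambient.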
Chronic BCR inh: chronic active BCR signaling inhibition; ABC-DLBCL IkBa-CBG/CBR reporter, luminescence ratio, 4 h; Potency, µM (series often up to 46.1 µM), without a hit: at the top dose activity change, negative = inhibition, actives largely listed as inhibitors; actives 0.05% (n = 340,000); active means well fitted inhibition curve with a large enough effect in the signal ratio, with a control signal flat, not every such curve was filed as active; inconclusive means small, poorly fitted or top-dose-only effect, or effect the other way, or a change in a side signal; the % refers to the signal ratio;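 further: plate controls were basal doxycycline-induced cells for no effect and cells given 10 µM MG132 for full effect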
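Doxycycline induced both beetle luciferases in TMD8 lymphoma cells; IKK-driven degradation limits the IkappaBalpha-fused green signal, while red luminescence normalises for cell number and nonspecific effects. Compounds tested up to 46 uM, 4 hrs.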
An asterisk follows results filed as active. Shown are actives, neighbours in structure and some others; about 5.5% of the full set was active somewhere. Unless noted, the call rests on the fitted dose curve; in most records, active means well fitted curve in the direction sought with a large enough effect; inconclusive means small, poorly fitted or top-dose-only effect, or another doubt; inactive means no such curve, though single readings can be large; an effect the other way counts as inactive or inconclusive. Potency means the concentration at half of the fitted maximal effect.

Results for Cc1ccccc1NC(=S)N(Cc1ccco1)C(C)c1ccccn1 (centres undefined) ?
a7 integrin act: 11%; RORg inh: 13µM*; uPA surface inh: -2%; VP16 counter: inconclusive; Mito fusion act: -7%; Chronic BCR inh: 4%

What do the screens show for `Cc1ccc(C(=O)CSc2ccc(-c3cccnc3)nn2)cc1`?
a7 integrin act: 39%; RORg inh: 112µM*; uPA surface inh: -12%; VP16 counter: 2.5µM*; Mito fusion act: -7%; Chronic BCR inh: 5%

Results for Cc1ccc(-c2nc(-c3ccncc3)no2)cc1 ?
a7 integrin act: inconclusive; RORg inh: 14µM*; uPA surface inh: 4%; VP16 counter: inconclusive; Mito fusion act: -15%; Chronic BCR inh: inconclusive

What do the screens show for `COc1ccc(-c2nc(-c3ccccc3)c(Nc3ccc4ccccc4c3)o2)cc1`?
RORg inh: inconclusive; VP16 counter: 3%

How did S=c1[nH]nc(COc2ccccc2)n1/N=C/c1ccco1 do in these assays?
a7 integrin act: -22%; RORg inh: 7.9µM*; uPA surface inh: 1%; VP16 counter: -3%; Mito fusion act: -4%; Chronic BCR inh: 5%

Results for CCOc1ccc(C(=O)NCCc2ccccc2)cc1 ?
a7 integrin act: 15%; RORg inh: 8.9µM*; uPA surface inh: inconclusive; VP16 counter: 8.9µM*; Mito fusion act: -6%; Chronic BCR inh: inconclusive

Results for COC(=O)c1sc2ccccc2c1NC(=O)c1ccc(S(=O)(=O)N2CCCC(C)C2)cc1 (centres undefined) ?
a7 integrin act: -5%; RORg inh: -12%; uPA surface inh: 3%; VP16 counter: -8%; Mito fusion act: 0%; Chronic BCR inh: 7%

What do the screens show for `COC(=O)c1nn(-c2ccc3c(c2)CCN3C(C)=O)cc1O`?
a7 integrin act: 4%; RORg inh: 7.1µM*; VP16 counter: 8.9µM*; Mito fusion act: -10%; Chronic BCR inh: -8%

What do the screens show for `CCCN1CCC(=O)N([C@H](CSc2ccc(OC)cc2)c2ccccc2)CC1`?
a7 integrin act: 0%; RORg inh: 9%; uPA surface inh: -30%; VP16 counter: 6%; Mito fusion act: -16%; Chronic BCR inh: 1%

What do the screens show for `Cc1cccc(NC(=S)NCc2ccccc2)c1C`?
a7 integrin act: -11%; RORg inh: 4µM*; uPA surface inh: 0%; VP16 counter: 5.6µM*; Mito fusion act: -17%; Chronic BCR inh: 2%

Results for Cc1ccc(S(=O)(=O)CC2CSc3nc4ccccc4n32)cc1 (centres undefined) ?
a7 integrin act: -36%; RORg inh: inconclusive; uPA surface inh: -7%; VP16 counter: 1.1µM*; Mito fusion act: -1%; Chronic BCR inh: 10%

How did COc1ccccc1NC(=O)CSC1=Nc2ccccc2C2=NC(CCC(=O)NCc3ccco3)C(=O)N12 (centres undefined) do in these assays?
Chronic BCR inh: 2%

How did O=C(N/N=C/c1cn(-c2cccs2)nc1-c1ccccc1)c1ccccc1O do in these assays?
a7 integrin act: -11%; RORg inh: 0.028µM*; uPA surface inh: -16%; VP16 counter: inconclusive; Mito fusion act: -1%; Chronic BCR inh: inconclusive

Results for CC(=O)NN1C(=O)c2ccccc2NC1c1ccccc1O (centres undefined) ?
a7 integrin act: -30%; RORg inh: 11µM*; uPA surface inh: 1%; VP16 counter: inconclusive; Mito fusion act: 10%; Chronic BCR inh: 2%

Results for COc1cc(OC)cc(C(=O)Nc2ccc(S(=O)(=O)Nc3nc(C)cc(C)n3)cc2)c1 ?
a7 integrin act: 1%; RORg inh: -1%; uPA surface inh: 0%; VP16 counter: 1%; Mito fusion act: -1%; Chronic BCR inh: inconclusive

How did Cc1ccc(Cl)cc1NC(=O)c1oc2ccc(S(=O)(=O)N(C)C3CCCCC3)cc2c1C do in these assays?
Chronic BCR inh: -1%

Results for CCOc1ccccc1-c1nnc2n1N=C(c1c(OC)cccc1OC)CS2 ?
RORg inh: -16%; VP16 counter: 6%

How did COc1ccccc1NC(=O)CCN1C(=O)c2ccccc2C1=O do in these assays?
a7 integrin act: 17%; RORg inh: 1%; uPA surface inh: -3%; VP16 counter: 1%; Mito fusion act: 2%; Chronic BCR inh: -1%

How did O=C(O)c1ccc(/C=C2\COc3ccccc3C2=O)cc1 do in these assays?
a7 integrin act: -17%; RORg inh: 7.1µM*; uPA surface inh: 0%; VP16 counter: 6.3µM*; Mito fusion act: -19%; Chronic BCR inh: inconclusive

Results for Clc1ccccc1-c1nc2ccccc2c2nc3ccccc3n12 ?
a7 integrin act: -12%; RORg inh: -41%; uPA surface inh: 0%; VP16 counter: 20µM*; Mito fusion act: 0%; Chronic BCR inh: -1%

What do the screens show for `CC(C)C(=O)c1cc2c(cc1NC(=O)c1ccccc1F)OCCO2`?
Mito fusion act: -6%; Chronic BCR inh: -1%

What do the screens show for `N#Cc1cccc(-c2cc(-n3ccnc3)ncn2)c1`?
RORg inh: -11%; VP16 counter: 5%

How did CCC(C)=O do in these assays?
RORg inh: 1%; VP16 counter: -2%

How did CC(C)Cn1c(CCCNC(=O)c2ccc(F)cc2)nc2ccccc21 do in these assays?
a7 integrin act: 3%; RORg inh: -11%; uPA surface inh: -3%; VP16 counter: 3%; Mito fusion act: -2%; Chronic BCR inh: 0%

What do the screens show for `Cc1cc(C)cc(NC(=O)c2cc(C)nn2C)c1`?
a7 integrin act: -13%; RORg inh: 16%; uPA surface inh: -1%; VP16 counter: 1%; Mito fusion act: -14%; Chronic BCR inh: -12%

Results for Cc1cc(=O)n2[nH]c(C)c(-c3ccc(Cl)cc3)c2n1 ?
a7 integrin act: 0%; RORg inh: 7.1µM*; uPA surface inh: -14%; VP16 counter: 16µM*; Mito fusion act: -3%; Chronic BCR inh: inconclusive
